The text below walks through data of PubChem BioAssay (Tox21).

Assay [1] can be described thus: qHTS assay to identify small molecule agonists of the estrogen receptor alpha (ER-alpha) signaling pathway in the presence of an antagonist - cell viability counter screen (AID 1259386).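 Further: cells exposed to compounds for 22 h at 37 °C before the viability read; nearly all actives have a fitted effect of over 30% in size.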 Further: potency means the concentration at half of the fitted maximal effect. The essentials:
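VM7Luc4E2, stripped-serum pre-culture 5 d; 24hr plating; +ICI-182,780 10.0nM final; cpds 15 conc, 22hr, 37C/5% CO2; CellTiter-Fluor added at 21hr, fluorescence 1hr later.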
(Quantitative high-throughput screening tests each substance at several concentrations.)

Assay [2] concerns the target Progesterone receptor (Homo sapiens) (UniProt P06401). As to the kind of experiment: qHTS assay to identify small molecule agonists of the progesterone receptor (PR) signaling pathway (AID 1346784; calls by dose curve; further: nearly all actives have a fitted effect of over 30% in size). The essentials: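 Agonist mode, quantitative HTS format in a HEK 293T line expressing a UAS-controlled beta-lactamase reporter; 16 hr compound exposure at 37C in 2% charcoal-stripped FBS, then LiveBLAzer B/G FRET fluorescence.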

The target is the same in assay [3]. Kind of assay: qHTS assay to identify small molecule antagonists of the progesterone receptor (PR) signaling pathway (AID 1346795; active means well fitted inhibition curve with a large enough effect in the signal ratio in the repeat runs, not every such curve was filed as active; the % refers to the signal ratio). The essentials: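 HEK293T PR-UAS-bla reporter cells in charcoal-stripped serum (2%) received compound after a 6 hr settling period, followed by R5020 agonist at 1 nM final; 16 hr incubation preceded the FRET substrate step and fluorescence measurement.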

Assay [4] can be described thus: qHTS assay to identify small molecule antagonists of the progesterone receptor (PR) signaling pathway - cell viability counter screen (AID 1346798). Further: series mostly up to about 92 µM; nearly all actives have a fitted effect of over 50% in size. An outline of the steps: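 Same-well multiplex: after 16 hr at 37C with compound and R5020 stimulation, HEK293T cells carrying a UAS-bla reporter received LiveBLAzer substrate (2 hr RT), then CellTiter-Glo (30 min RT) for luminescent viability.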

A short description of assay [5]: qHTS assay to identify small molecule agonists of the progesterone receptor (PR) signaling pathway - cell viability counter screen (AID 1346799; calls by dose curve; further: nearly all actives have a fitted effect of over 45% in size). The essentials:
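Counter screen for cytotoxicity: compound-treated PR-UAS-bla HEK293T cells (16 hr, 37C, 5% CO2) were assayed with CellTiter-Glo, luminescence measured after 30 min at room temperature.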

Assay [6] in a line: qHTS assay to identify small molecule antagonists of the TGF-beta/Smad signaling pathway - cell viability counter screen (AID 1346824). Further: nearly all actives have a fitted effect of over 50% in size. An outline of the steps: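 Cytotoxicity counter-screen run in the same wells as the beta-lactamase Smad reporter read: CellTiter-Glo luminescence after 30 min at room temperature. HEK 293T SBE-bla cells had 5 hr compound exposure at 37 C with TGF-beta1 (0.25 ng/mL stock).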

Assay [7] deals with Thyrotropin-releasing hormone receptor (Homo sapiens) (UniProt P34981). Kind of assay: qHTS assay to identify small molecule antagonists of the thyrotropin-releasing hormone receptor (TRHR) signaling pathway (AID 1346877; active means well fitted inhibition curve with a large enough effect in the repeat runs, not every such curve was filed as active; further: series mostly up to about 51 µM). An outline of the steps: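 Intracellular calcium fluorescence, read kinetically every second over 3 min, reports TRH-evoked signalling in HEK293 cells carrying TRHR. Test compounds were added 5 min ahead of a 1 nM TRH challenge.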

Assay [8] shares this target. As to the kind of experiment: qHTS assay to identify small molecule agonists of the thyrotropin-releasing hormone receptor (TRHR) signaling pathway (AID 1346891; calls by dose curve;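 further: HEK293 cells expressing TRHR with calcium dye readout; series mostly up to about 58 µM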). The essentials:
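Agonist-mode calcium mobilisation screen: TRHR-transfected HEK293 cells cultured overnight (18 h), dye-loaded for 2 h at 37 °C, exposed to compounds, and monitored by fluorescence for 3 min.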

Assay [9] in a line: Human pregnane X receptor (PXR) small molecule agonists, qHTS cell viability counter screen (AID 1346977). Further: nearly all actives have a fitted effect of over 50% in size. Further: potency means the concentration at half of the fitted maximal effect. The essentials: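 Measures live-cell protease fluorescence (CellTiter-Fluor) in PXR-Luc HepG2 cells treated 24hr with compounds at 37C. Cells had 5hr to attach before pin transfer of DMSO solutions.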
Assay [10] is described as follows: Caspase-3/7 induction in HepG2 cells by small molecules, qHTS assay (AID 1346978). Further: nearly all actives have a fitted effect of over 15% in size. The essentials: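 Caspase-3/7 induction was measured by Caspase-Glo 3/7 luminescence (30 min, room temperature) after a 17 hr compound exposure of wild-type HepG2 cells seeded at 2,000 per well and pre-incubated 5 hr.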
A short description of assay [11]: Caspase-3/7 induction in CHO-K1 cells by small molecules, qHTS cell viability counter screen (AID 1346979). Further: nearly all actives have a fitted effect of over 35% in size. Further: potency means the concentration at half of the fitted maximal effect. The essentials:
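In the same wells as the caspase read, viability of compound-treated wild-type CHO-K1 cells was assessed using CellTiter-Fluor, added after 16hr at 37C and measured by fluorescence following 1hr further incubation.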

A short description of assay [12]: Caspase-3/7 induction in HepG2 cells by small molecules, qHTS cell viability counter screen (AID 1346981). Further: nearly all actives have a fitted effect of over 30% in size. Further: potency means the concentration at half of the fitted maximal effect. An outline of the steps: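 HepG2, WT, 2,000 cells/well; 5 hr pre-incubation 37 C/5% CO2; compound pin-transferred from DMSO; 16 hr exposure; CellTiter-Fluor, 1 hr; fluorescence read.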
In assay [13] the target is Cytochrome P450 2D6 (Homo sapiens) (UniProt P10635). As to the kind of experiment: Cytochrome P450 Family 2 Subfamily D Member 6 (CYP2D6) small molecule antagonists: luciferase reporter qHTS assay (AID 1671196). Further: nearly all actives have a fitted effect of over 50% in size. Further: potency means the concentration at half of the fitted maximal effect. The essentials: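 Read-out is luminescence from luciferin formed by CYP2D6 turnover of a proluciferin substrate, recorded as relative luminescence units. Reactions ran 1 h at room temperature after NADPH regeneration solution was added.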
On the technique in general: A reporter such as luciferase makes a cellular process visible.

A short description of assay [14]: qHTS assay to identify small molecule agonists of the TGF-beta/Smad signaling pathway (AID 1346859; active means well fitted activation curve with a large enough effect in the signal ratio in the repeat runs, not every such curve was filed as active; the % refers to the signal ratio; further: series mostly up to about 77 µM). An outline of the steps:
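Smad-responsive beta-lactamase reporter cells (HEK 293T) received compounds from DMSO stocks after overnight attachment, were incubated 5 hr, then treated 2 hr with FRET substrate before dual-emission fluorescence measurement (405 nm excitation).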

Assay [15] can be described thus: qHTS assay to identify small molecule agonists of the TGF-beta/Smad signaling pathway - cell viability counter screen (AID 1346829). Further: top concentration of the series differs between compounds; nearly all actives have a fitted effect of over 45% in size. The essentials:
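CellTiter-Glo luminescence readout; SBE-bla HEK 293T cells, overnight plating, compound 5 hr at 37 C/5% CO2, then bla substrate 2 hr RT, then CellTiter-Glo 30 min RT.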

A short description of assay [16]: Caspase-3/7 induction in CHO-K1 cells by small molecules, qHTS assay (AID 1346980). Further: nearly all actives have a fitted effect of over 15% in size. An outline of the steps: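 Luminescent Caspase-Glo 3/7 read (30min, room temperature) quantified apoptosis induction. Cells were wild-type CHO-K1, treated with compound for 17hr at 37 C and 5% CO2.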
Assay [17] has as its target Nuclear receptor subfamily 1 group I member 2 (Homo sapiens) (UniProt O75469). Kind of assay: Human pregnane X receptor (PXR) small molecule agonists, qHTS assay (AID 1346982). Further: nearly all actives have a fitted effect of over 35% in size. Further: potency means the concentration at half of the fitted maximal effect. The essentials:
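Luciferase signal from ONE-Glo (30 min, room temperature) measured activation of hPXR-driven CYP3A4 reporter expression in PXR-Luc HepG2 cells treated with compounds for 24 hr at 37 C.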

Assay [18] deals with Nuclear receptor subfamily 1 group I member 2 (Rattus norvegicus) (UniProt Q9R1A7). Kind of assay: Rat pregnane X receptor (rPXR) activation by small molecules, qHTS assay (AID 1346983). Further: nearly all actives have a fitted effect of over 20% in size. The note with it: rPXR luciferase reporter cells, One-Glo luminescence, 24 h; active compounds read high. An outline of the steps: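 Luminescent readout (One-Glo luciferase, 30 min room temperature) followed 24 hr compound treatment at 37 C of rPXR cells plated 2,000 per well and preincubated 5hr; qHTS format with compounds delivered in DMSO.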

Assay [19] has as its target Nuclear receptor subfamily 1 group I member 2 (Homo sapiens) (UniProt O75469). Kind of assay: Human pregnane X receptor (PXR) activation by small molecules, qHTS assay (AID 1346985). Further: nearly all actives have a fitted effect of over 40% in size. An outline of the steps:
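DPX-2 cells (HepG2 co-transfected with a PXR response element and a CYP3A4-promoter luciferase construct) were seeded at 2,000 per well, rested 5 hr at 37C, then exposed to DMSO-dissolved compounds for 24 hr. Activation was read as luciferase luminescence.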

Where “and” joins values, the source holds several entries; their conditions need not be identical. Equal entries are not always repeated. Unmarked numbers belong to inactive results. Inconclusive results are not listed. Calls of active or inactive are those of the source. Unless noted, the call rests on the fitted dose curve; in most records, active means well fitted curve in the direction sought with a large enough effect in the repeat runs; inconclusive means weak or mixed curves; inactive means no such curve, though single readings can be large; an effect the other way counts as inactive or inconclusive.
On the % scale 0 is the no-effect control and ±100 the full control effect.

Chain of Nuclear receptor subfamily 1 group I member 2 (Homo sapiens) (O75469 whole entry, looked up): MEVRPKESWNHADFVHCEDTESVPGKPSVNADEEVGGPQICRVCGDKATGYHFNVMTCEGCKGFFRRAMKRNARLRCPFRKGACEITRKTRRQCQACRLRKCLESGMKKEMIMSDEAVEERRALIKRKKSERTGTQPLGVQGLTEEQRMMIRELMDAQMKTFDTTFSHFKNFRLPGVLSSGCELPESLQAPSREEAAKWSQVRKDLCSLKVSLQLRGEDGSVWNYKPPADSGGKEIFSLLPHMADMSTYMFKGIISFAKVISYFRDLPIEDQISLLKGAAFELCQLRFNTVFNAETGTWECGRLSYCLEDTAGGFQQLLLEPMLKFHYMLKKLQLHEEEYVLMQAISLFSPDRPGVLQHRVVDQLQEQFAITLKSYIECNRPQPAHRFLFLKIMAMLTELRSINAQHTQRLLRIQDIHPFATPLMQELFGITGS
Chain of Cytochrome P450 2D6 (Homo sapiens) (P10635 whole entry, looked up): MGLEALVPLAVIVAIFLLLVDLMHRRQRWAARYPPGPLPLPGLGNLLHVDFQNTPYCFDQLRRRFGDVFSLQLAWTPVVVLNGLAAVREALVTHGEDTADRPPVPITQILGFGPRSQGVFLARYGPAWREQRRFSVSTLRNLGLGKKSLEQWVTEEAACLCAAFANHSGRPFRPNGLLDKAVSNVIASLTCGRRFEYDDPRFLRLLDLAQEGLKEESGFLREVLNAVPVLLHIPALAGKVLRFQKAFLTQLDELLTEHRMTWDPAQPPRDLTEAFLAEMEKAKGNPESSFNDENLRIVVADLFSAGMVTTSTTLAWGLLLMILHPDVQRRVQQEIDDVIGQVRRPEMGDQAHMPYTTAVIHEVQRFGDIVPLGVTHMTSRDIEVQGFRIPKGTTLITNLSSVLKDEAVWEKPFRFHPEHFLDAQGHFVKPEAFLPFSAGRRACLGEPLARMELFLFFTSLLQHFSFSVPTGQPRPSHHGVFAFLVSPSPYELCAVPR
Chain of Progesterone receptor (Homo sapiens) (P06401 whole entry, looked up): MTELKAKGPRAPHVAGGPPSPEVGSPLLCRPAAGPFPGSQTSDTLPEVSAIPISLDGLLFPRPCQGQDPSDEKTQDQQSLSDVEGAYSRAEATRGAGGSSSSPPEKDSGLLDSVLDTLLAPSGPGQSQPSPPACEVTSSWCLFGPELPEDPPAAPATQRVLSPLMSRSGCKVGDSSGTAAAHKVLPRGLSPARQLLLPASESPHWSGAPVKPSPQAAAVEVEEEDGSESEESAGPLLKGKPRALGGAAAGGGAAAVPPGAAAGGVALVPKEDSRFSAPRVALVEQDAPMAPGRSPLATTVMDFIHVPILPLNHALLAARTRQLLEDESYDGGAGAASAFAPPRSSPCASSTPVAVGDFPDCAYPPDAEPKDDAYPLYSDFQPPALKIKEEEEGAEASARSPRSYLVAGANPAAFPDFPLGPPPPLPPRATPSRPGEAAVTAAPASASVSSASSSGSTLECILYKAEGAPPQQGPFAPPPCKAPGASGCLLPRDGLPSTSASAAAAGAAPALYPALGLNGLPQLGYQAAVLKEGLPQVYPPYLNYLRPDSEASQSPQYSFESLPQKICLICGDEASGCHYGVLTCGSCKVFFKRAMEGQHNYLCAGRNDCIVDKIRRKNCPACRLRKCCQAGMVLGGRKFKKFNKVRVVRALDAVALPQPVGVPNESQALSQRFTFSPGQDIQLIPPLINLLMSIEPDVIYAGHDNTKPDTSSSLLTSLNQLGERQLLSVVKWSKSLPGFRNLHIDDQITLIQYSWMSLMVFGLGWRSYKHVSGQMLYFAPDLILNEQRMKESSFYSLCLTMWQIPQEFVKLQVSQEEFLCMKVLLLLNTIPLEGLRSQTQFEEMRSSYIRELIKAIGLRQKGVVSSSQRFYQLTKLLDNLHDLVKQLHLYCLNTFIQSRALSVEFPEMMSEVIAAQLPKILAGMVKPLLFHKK
Chain of Thyrotropin-releasing hormone receptor (Homo sapiens) (P34981 whole entry, looked up): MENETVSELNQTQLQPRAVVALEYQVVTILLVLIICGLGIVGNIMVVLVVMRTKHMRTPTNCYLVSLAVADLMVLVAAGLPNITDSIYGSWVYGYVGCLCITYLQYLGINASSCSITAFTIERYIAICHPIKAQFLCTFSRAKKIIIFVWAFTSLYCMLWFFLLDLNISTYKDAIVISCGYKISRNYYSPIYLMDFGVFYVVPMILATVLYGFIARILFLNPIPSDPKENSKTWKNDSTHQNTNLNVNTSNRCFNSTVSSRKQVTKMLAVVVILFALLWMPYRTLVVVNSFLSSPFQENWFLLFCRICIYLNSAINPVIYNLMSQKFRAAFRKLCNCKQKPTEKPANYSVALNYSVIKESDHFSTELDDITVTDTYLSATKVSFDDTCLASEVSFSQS
Chain of Nuclear receptor subfamily 1 group I member 2 (Rattus norvegicus) (Q9R1A7 whole entry, looked up): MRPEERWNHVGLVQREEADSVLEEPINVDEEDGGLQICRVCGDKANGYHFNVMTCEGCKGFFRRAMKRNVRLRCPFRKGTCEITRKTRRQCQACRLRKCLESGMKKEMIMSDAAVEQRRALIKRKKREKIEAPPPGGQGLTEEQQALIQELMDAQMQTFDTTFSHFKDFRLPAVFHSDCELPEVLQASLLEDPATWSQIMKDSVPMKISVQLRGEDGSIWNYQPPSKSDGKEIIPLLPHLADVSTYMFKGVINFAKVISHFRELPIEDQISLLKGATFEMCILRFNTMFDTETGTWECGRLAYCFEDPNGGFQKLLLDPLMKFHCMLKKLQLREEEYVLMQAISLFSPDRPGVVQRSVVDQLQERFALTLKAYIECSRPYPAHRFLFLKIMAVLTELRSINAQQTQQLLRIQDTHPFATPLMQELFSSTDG

As for `O=C(Nc1ccc2c(O)c(N=Nc3ccc(N=Nc4ccc(S(=O)(=O)O)cc4)cc3)c(S(=O)(=O)O)cc2c1)c1ccccc1`, the Potency in [1] was 13.7 µM (active); in assay [9], 8.63 µM (active); in [11], 15.4 µM (active); in assay [12], 24.3 µM (active); in assay [13], 35.6 µM (active). Moreover, the Potency entry in assay [2], in [3], in [4], in assay [5], in assay [6] and in [7] was “inactive” in each case. Also, the Potency result in [10] was “inactive”. Further, the molecule was called inactive in assay [8].
Consider `CCCCC(CC)COC(=O)CCCCC(=O)OCc1ccccc1` (configuration not stated), for which the Potency result in [1], in [2], in assay [3], in [4], in assay [5] and in assay [6] was “inactive” in each case. Moreover, the Potency result in [14], in assay [9], in assay [10], in assay [11], in [12] and in [13] was “inactive” each time.
Turning to `C=C(C)c1cccc(C(=C)C)c1`, the Potency entry in [1], in assay [2], in assay [3], in [4], in assay [6] and in assay [15] was “inactive” each time. Moreover, the Potency entry in assay [14], in assay [7], in assay [9], in assay [11], in assay [12] and in [13] was “inactive” each time. In addition, the molecule was classed as inactive in [8].
For the molecule `Cc1cccc(C(=O)O)c1O`, the Potency result in assay [1], in [2], in assay [3], in assay [4], in assay [6] and in assay [15] was “inactive” throughout. Further, the Potency result in [14], in assay [7], in [9], in [10], in assay [11] and in assay [16] was “inactive” each time. Besides, the Potency result in [12], in assay [17], in [19] and in assay [13] was “inactive” throughout. In addition, in assay [8], the call was inactive. Further, the max activation in assay [18] was -0.388%.
For `Cc1ccc(C)cc1`, the Potency entry in [1], in [2], in [3], in assay [4], in assay [5] and in assay [6] was “inactive” each time. Also, the Potency result in assay [15], in assay [7], in assay [9], in assay [11], in [16] and in assay [12] was “inactive” in each case. Besides, the Potency result in [17] and in assay [13] was “inactive” in each case. The outcome in assay [8] was inactive.
With `OC1CCCc2ccccc21` (configuration not stated), the Potency result in [1], in [2], in assay [3], in assay [4], in [6] and in assay [15] was “inactive” in each case. Also, the Potency result in assay [14], in assay [7], in [9], in assay [10], in assay [11] and in assay [16] was “inactive” in each case. Further, the Potency result in assay [12] and in assay [13] was “inactive” in each case. Further, the molecule was called inactive in [8].
Take `CC1(C)CCC[C@]2(C)[C@H]3CCO[C@]3(C)CC[C@@H]12`: the Potency entry in assay [1], in assay [2], in assay [3], in assay [4], in assay [5] and in [6] was “inactive” throughout. Besides, the Potency entry in assay [14], in assay [7], in assay [9], in [10], in [11] and in assay [16] was “inactive” throughout. The Potency entry in [12], in [17] and in [13] was “inactive” in each case. Besides, the outcome in [8] was inactive.
With `CCN(CCN)c1cccc(C)c1`, the Potency result in assay [1], in assay [2], in assay [3], in [4], in assay [5] and in assay [6] was “inactive” in each case. The Potency result in assay [14], in [7], in assay [10], in [11], in assay [16] and in assay [12] was “inactive” throughout. Moreover, the outcome in assay [8] was inactive. The Potency in [17] is 61.7 µM (active) and 61.1 µM (active); in assay [13], 2.54 µM (active) and 10 µM (active).
